Measured values taken from PubChem BioAssay AID1159580 (chemical genetic matrix, 2015).
Several values for one entry are separate records, joined by “and”; a condition that tells them apart may be missing. Equal entries are not always repeated. Out of some 5,500 compounds screened, about 2,000 (36%) were called active. Inconclusive results (about 18%) are left out. Rule as the data show it: active = normalized growth mostly below about 0.91 (no sharp cut-off); inconclusive = no clear call, values can overlap the other calls; inactive = mostly above about 0.92. The list shows a part of the results.

Test: chemical genetic growth profiling, strain panel (AID 1159580);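 also: tested at 20 µM; growth read once vehicle control cultures reached saturation at 30 °C; 1 = growth at the plate median or of vehicle wells; lower values mean less growth of the strain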
Details: S. cerevisiae deletion strains, growth OD

Measured: normalized growth

CC1=C(CC(=O)O)c2cc(F)ccc2/C1=C\c1ccc(S(C)=O)cc1 (stereo unspecified)
inactive: locus YAL013W, strain DEP1, hits give low values 1 | locus YAL021C, strain ccr4, hits give low values 1.02 | locus YAL026C, strain drs2, hits give low values 1.02 | locus YAL030W, strain snc1, hits give low values 1.01 | locus YAL040C, strain CLN3, hits give low values 0.99 | locus YBL061C, strain skt5, hits give low values 1.02 | locus YBR009C, strain hhf1, hits give low values 1.01 | locus YBR021W, strain FUR4, hits give low values 1.03 | locus YBR023C, strain chs3, hits give low values 1.02 | locus YBR171W, strain sec66, hits give low values 1.02 | locus YBR229C, strain ROT2, hits give low values 1 | locus YBR231C, strain swc5, hits give low values 1.03 | locus YBR279W, strain paf1, hits give low values 1.01 | locus YCL011C, strain gbp2, hits give low values 1.03 | locus YCL016C, strain dcc1, hits give low values 1.01 | locus YCL029C, strain bik1, hits give low values 1.02 | locus YCL061C, strain MRC1 (second series), hits give low values 1.01 | locus YCL061C, strain MRC1, hits give low values 1.02 | locus YCL069W, strain vba3, hits give low values 1.02 | locus YCR088W, strain abp1, hits give low values 1.02 | locus YDL005C, strain med2, hits give low values 1.02 | locus YDL035C, strain GPR1, hits give low values 1.01 | locus YDL040C, strain nat1, hits give low values 1.01 | locus YDL074C, strain BRE1, hits give low values 0.981 | locus YDL101C, strain DUN1, hits give low values 1.01 | locus YDL134C, strain PPH21, hits give low values 0.999 | locus YDL185W, strain tfp1, hits give low values 1 | locus YDL192W, strain arf1, hits give low values 1.02 | locus YDR001C, strain nth1, hits give low values 1.02 | locus YDR069C, strain doa4, hits give low values 1.01 | locus YDR101C, strain arx1, hits give low values 1.06 | locus YDR137W, strain rgp1, hits give low values 1.02 | locus YDR150W, strain NUM1, hits give low values 0.996 | locus YDR159W, strain sac3, hits give low values 1.02 | locus YDR162C, strain NBP2, hits give low values 1.01 | locus YDR195W, strain ref2 1.04 | locus YDR297W, strain sur2, hits give low values 1.02 | locus YDR318W, strain mcm21, hits give low values 1.02 | locus YDR334W, strain swr1, hits give low values 1.02 | locus YDR335W, strain msn5, hits give low values 1.01 | locus YDR363W, strain ESC2, hits give low values 0.995 | locus YDR388W, hits give low values 1.03 | locus YDR392W, strain spt3, hits give low values 0.996 | locus YDR502C, strain sam2, hits give low values 1.02 | locus YEL003W, strain gim4, hits give low values 1.02 | locus YEL037C, strain rad23, hits give low values 1.02 | locus YEL061C, strain CIN8 (second series), hits give low values 1.03 | locus YEL061C, strain CIN8, hits give low values 1.01 | locus YER002W, strain NOP16, hits give low values 0.993 | locus YER015W, strain faa2, hits give low values 1.01 | locus YER016W, strain bim1, hits give low values 1 | locus YER110C, hits give low values 1.03 | locus YER111C, strain swi4, hits give low values 1.03 | locus YER155C, strain BEM2 (second series), hits give low values 1.03 | locus YER155C, strain BEM2, hits give low values 1.01 | locus YER167W, strain BCK2, hits give low values 1.01 | locus YFR010W, strain ubp6, hits give low values 1.02 | locus YGL078C, strain dbp3, hits give low values 1.02 | locus YGL086W, strain mad1, hits give low values 1.01 | locus YGL167C, strain pmr1, hits give low values 1.03 | locus YGL173C, strain kem1, hits give low values 1.02 | locus YGL227W, strain vid30, hits give low values 1.03 | locus YGL240W, strain doc1, hits give low values 1.01 | locus YGL248W, strain PDE1, hits give low values 0.999 | locus YGL253W, strain hxk2, hits give low values 1.02 | locus YGR078C, strain PAC10, hits give low values 1.01 and 0.998 | locus YGR135W, strain pre9, hits give low values 1 | locus YGR229C, strain SMI1, hits give low values 0.977 | locus YGR252W, strain gcn5, hits give low values 0.982 | locus YHR013C, strain ard1, hits give low values 1.03 | locus YHR027C, strain rpn1, hits give low values 1.02 | locus YHR030C, strain SLT2, hits give low values 1.01 and 0.982 | locus YHR079C, strain IRE1 (second series), hits give low values 1.03 | locus YHR079C, strain IRE1, hits give low values 0.988 | locus YHR094C, strain hxt1, hits give low values 1.02 | locus YHR129C, strain ARP1, hits give low values 0.996 | locus YHR142W, strain chs7, hits give low values 1.02 | locus YHR200W, strain rpn10, hits give low values 1.03 | locus YIL066C, strain RNR3, hits give low values 1 | locus YIL073C, strain SPO22, hits give low values 1.04 | locus YIL125W, strain kgd1, hits give low values 1.02 | locus YIR030C, strain dcg1, hits give low values 1.02 | locus YJL092W, strain hpr5, hits give low values 1.02 | locus YJL095W, strain BCK1 (second series), hits give low values 1.02 | locus YJL095W, strain BCK1, hits give low values 0.992 and 0.97 | locus YJL115W, strain asf1, hits give low values 1.03 | locus YJL129C, strain trk1, hits give low values 1.03 | locus YJL134W, strain LCB3, hits give low values 1.01 | locus YJL154C, strain vps35, hits give low values 1.02 | locus YJL164C, strain tpk1, hits give low values 1.01 | locus YJL166W, strain qcr8, hits give low values 1.01 | locus YJL168C, strain set2, hits give low values 1.02 | locus YJL187C, strain SWE1 (second series), hits give low values 1.01 | locus YJL187C, strain SWE1, hits give low values 1.02 | locus YJR043C, strain POL32, hits give low values 1 | locus YJR066W, strain TOR1, hits give low values 0.924
